The full list was thinned out, with hits kept by preference.
ClpP mod = qHTS Assay for Activators of ClpP; ATP-dependent Clp protease proteolytic subunit (Bacillus subtilis (strain 168)), P80244; purified B. subtilis ClpP, FRET peptide cleavage, 20 min; Potency, µM (titrated, usually from 57.5 µM); 340,000 tested, 1.9% active; active = well fitted falling curve with a large enough effect; inconclusive = small, poorly fitted or top-dose-only effect; inactive = no such curve, though single readings can be large or run the other way; also: the source files actives as falling curves though it sought activators and does not explain the sign; nearly all actives have a fitted effect of over 65% in size
Target sequence (P80244 whole entry, looked up): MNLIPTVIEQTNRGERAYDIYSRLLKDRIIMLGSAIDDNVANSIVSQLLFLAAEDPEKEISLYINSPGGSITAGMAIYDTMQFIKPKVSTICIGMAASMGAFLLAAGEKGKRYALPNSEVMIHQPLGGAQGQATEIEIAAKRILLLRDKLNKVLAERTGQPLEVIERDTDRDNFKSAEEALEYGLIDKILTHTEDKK
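ClpP 10 microg/mL final, pH 8 Tris/KCl buffer with BSA, glycerol, Tween-20; compound pinned in; FRET-FV substrate; RT 20 min; Ex320/Em430; ΔFRET vs ADEP 5.8 microM, DMSO, no enzyme.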
GALK inh = blocks human galactokinase activity; Purified GALK, Kinase-Glo residual ATP luminescence; Potency, µM (series often up to 57.5 µM), usual class: inhibitors; 270,000 tested, 0.007% active; AID 1868
Target sequence (P51570 whole entry, looked up): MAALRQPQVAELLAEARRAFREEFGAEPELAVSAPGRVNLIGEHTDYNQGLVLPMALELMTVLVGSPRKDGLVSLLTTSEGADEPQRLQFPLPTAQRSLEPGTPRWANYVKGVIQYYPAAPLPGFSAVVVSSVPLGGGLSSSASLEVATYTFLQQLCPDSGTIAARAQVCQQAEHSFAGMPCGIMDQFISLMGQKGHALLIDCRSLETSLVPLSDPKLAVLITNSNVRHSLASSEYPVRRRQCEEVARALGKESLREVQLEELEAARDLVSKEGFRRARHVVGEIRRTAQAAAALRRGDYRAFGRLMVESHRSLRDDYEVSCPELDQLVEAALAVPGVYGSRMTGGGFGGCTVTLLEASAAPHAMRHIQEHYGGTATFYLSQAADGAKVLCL
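Galactose (100 uM) and ATP (35 uM) were turned over by 5 nM GALK for 1 h at RT. Kinase-Glo Plus then converted the remaining ATP into a luminescent signal.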
Eya2 inh = Eya2 (human) phosphatase inhibition | recombinant Eya2, OMFP fluorescence dephosphorylation (OMFP is methylfluorescein phosphate) | Potency, µM (highest dose often 76.9 µM), most hits filed as inhibitors | 330,000 tested, 0.006% active
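Eya2 (0.2 uM) preincubated 10 min at ambient with compound, then OMFP substrate added at 50 uM; 10 min reaction in 50 mM HEPES pH 7.5, 50 mM NaCl, 5 uM MgCl2, 0.05% BSA, 1 mM DTT. Fluorescence read at Ex 485/Em 525 nm.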
USP2a inh = inhibitors of human ubiquitin-specific protease USP2a | USP2 core, Ub-CHOP2 coupled fluorogenic reporter, 485/531 | Potency, µM (top dose mostly 38.3 µM), most hits filed as inhibitors | 330,000 tested, 0.01% active
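USP2 core (10nM final) preincubated 30min RT with compound in 20mM Tris-HCl pH 8.0, 2mM CaCl2, 2mM beta-mercaptoethanol, 0.05% CHAPS; 25nM Ub-CHOP2 plus 25nM reporter substrate added, fluorescence (Ex485/Em531) read after 60min.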
A number is an active result; . = inactive; ? = inconclusive; / = no result shown; ! = not active in a repeat. Unless noted, calls follow the shape of the dose curve; as a rule, active = well fitted inhibition curve with a large enough effect; inconclusive = small, poorly fitted or top-dose-only effect, or effect the other way; inactive = flat fitted curve, though single readings scatter.

SMILES | ClpP mod | GALK inh | Eya2 inh | USP2a inh
Cc1ccc(S(=O)(=O)CCC(=O)OCC(=O)N(Cc2ccccc2)C(C)C)cc1 | 15.8µM | / | . | .
O=C(O)Cn1nc(-c2ccccc2)oc1=O | . | . | . | .
COC(=O)c1ccccc1NC(=O)NCC1CCCO1 (stereo not given) | 25µM | . | . | .
CCOC(=O)c1ccc(NC(=O)NC2CC3CCC(C2)N3)cc1 (stereo not given) | . | . | . | .
COc1cc2[nH]c(=O)n(Cc3ccc(C(=O)NCC4CCCO4)cc3)c(=O)c2cc1OC (stereo not given) | 25µM | . | . | .
COC(=O)c1sc(-c2ccccc2)cc1NC(=O)Nc1ccc(F)cc1 | 32µM | / | / | /
CCCCn1c(N)c(N(CCOC)C(=O)c2cc(-c3ccc(C)cc3)nc3ccccc23)c(=O)[nH]c1=O | ? | / | . | .
CCOc1ccc(S(=O)(=O)N2CCCC(C(=O)NC3CCCC3)C2)cc1 (stereo not given) | . | . | . | .
c1ccc(N2N=C(c3cccs3)CC2c2ccco2)cc1 (stereo not given) | 15.8µM | . | . | .
CCOc1ccc(CNC(=O)CCS(=O)(=O)Cc2ccc(C)cc2)cc1OC | 25.1µM | . | . | .
COc1ccc([N+](=O)[O-])cc1NC(=O)c1ccccc1SC | 28µM | . | . | .
COC(=O)c1[nH]c2ccc(Cl)cc2c1NC(=O)C1CC1 | 32µM | . | . | .
COc1ccc(Cl)cc1C(=O)CSc1nnnn1C1CCCC1 | . | . | . | .
CCOc1ccc2nc(NCCNC(=O)C3CC3)c(C)cc2c1 | 40µM | . | . | .
CCCCn1c(SCC(=O)c2ccc(O)c(O)c2)nc2ccsc2c1=O | . | . | . | .
CCn1nc(C)c(CNC(=O)Nc2ccc3c(c2)OCO3)c1C | . | . | . | .
CCCc1[nH]c(=O)c(C#N)c2c1COC(C)(C)C2 | 25.1µM | . | . | .
Cc1ccccc1NC(=O)Cn1c(C)nc2ccc(NC(=O)C3CC3)cc2c1=O | . | . | . | .
Cc1ccc(-n2nc(CO)c(C(=O)NCCCCc3ccccc3)n2)cc1C | 25µM | / | / | /
Cc1nc(/C=C/c2ccccc2)cc(/C=C/c2ccccc2)n1 | 14µM | . | . | .
CC1CCCCN1CCNC(=O)c1ccc(Cn2c(SCc3ccccc3)nc3cccnc32)cc1 (stereo not given) | 25.1µM | / | / | /
Cc1ccc(C)c(NC(=O)CCN2C(=O)C3CC=CCC3C2=O)c1 (stereo not given) | . | / | . | .
CC1CCC(=NNC(=O)c2ccccc2-n2cccc2)CC1 (stereo not given) | / | / | . | .
Cc1ccc(S(=O)(=O)N(C)c2ccc(OCc3cccc(C)c3)cc2)cc1 | 22µM | . | . | .
COC(=O)c1ccccc1N/C=C/C(=O)c1ccc(Br)cc1 | 25µM | . | . | .
SMILES | ClpP mod | GALK inh | Eya2 inh | USP2a inh
CC(C)C(=O)Nc1ccc(NC(=S)NC(=O)c2ccccc2F)cc1 | 32µM | . | . | .
Cc1cccn2cc(-c3ccccc3)nc12 | 10µM | . | . | .
CN1C(=O)c2ccccc2N(C)C1c1ccc(F)cc1 (stereo not given) | . | . | . | .
CCN(CC)CCCNC(=O)c1ccc2c(c1)NC(=O)C(CS(=O)(=O)Cc1ccc(F)cc1Cl)N2 (stereo not given) | 3.2µM | / | / | /
O=C(Cc1cccs1)N1CCN=C1SCc1ccccc1F | . | . | . | .
CSc1ccc(CCNC(=O)C2CCCN(c3nn4c(=O)cc(C)nc4s3)C2)cc1 (stereo not given) | . | . | . | .
Cc1cc(CC(C)C)n(-c2nc3ccccc3c(=O)n2OCC(=O)N(C)C)n1 | . | . | . | .
CCC(O)c1c(-c2ccccc2)nn(C)c1Cl (stereo not given) | / | . | . | .
O=C1/C(=C\c2cccs2)Sc2ccc3ccccc3c21 | / | . | . | .
Cc1ccc2c(N)c(C#N)sc2n1 | . | . | . | .
COc1ccc(C(N)c2csc(NC(=O)Nc3ccccc3C(C)(C)C)n2)cc1 (stereo not given) | . | / | / | /
COc1ccc(CCn2c(N)c(C#N)c3nc4ccccc4nc32)cc1OC | ? | . | . | .
CCN(c1ccccc1)S(=O)(=O)c1ccc(C(=O)NCCc2ccc(S(N)(=O)=O)cc2)cc1 | / | . | . | .
Cc1ccc(-n2nc(CO)c(C(=O)NC(C)CCCc3ccccc3)n2)cc1 (stereo not given) | 32µM | / | / | /
Cc1cnc(-c2nnc(N(C)C(=O)C3CCOC3)s2)cn1 (stereo not given) | 28µM | . | . | .
COc1ccc(NS(=O)(=O)c2ccc3oc(SC(C)C(N)=O)nc3c2)cc1 (stereo not given) | 32µM | . | . | .
Cn1c(=O)c2c(-c3ccccc3)n(-c3cc(C(=O)O)ccc3O)cc2n(C)c1=O | . | / | / | /
COc1ccccc1-c1coc2c(CN3CCN(C)CC3)c(O)ccc2c1=O | 7.9µM | . | . | .
Cc1cc(C)c2cc(CN(CCCN(C)C)C(=S)NCc3ccccc3)c(=O)[nH]c2c1 | . | . | . | .
O=C(N/N=C/C=C/c1ccccc1)c1cccc(Br)c1 | . | . | . | .
O=C(COC(=O)/C=C/c1cccs1)Nc1nc(-c2ccccc2)cs1 | / | . | . | .
COc1ccc(C2Nc3ccccc3C(=O)N2Cc2ccco2)cc1COc1ccc(NC(C)=O)cc1 (stereo not given) | 32µM! | . | . | .
COc1ccc(OC)c(S(=O)(=O)N/N=C(/C)c2c[nH]c3ccccc23)c1 | . | . | . | .
CCC(=O)Nc1c(S(=O)(=O)c2ccc(C)cc2)c2nc3ccccc3nc2n1C(C)c1ccccc1 (stereo not given) | 20µM | . | . | .
Cc1cc(OCc2cn3cccnc3n2)ccc1Cl | 15.8µM | . | . | .
SMILES | ClpP mod | GALK inh | Eya2 inh | USP2a inh
CCCc1cc(N2CCCC2)n2nc(C)c(-c3ccccc3)c2n1 | 32µM | . | . | .
O=C1CCCC2=C1C(c1ccco1)Nc1ccc3ccccc3c12 (stereo not given) | 35µM | . | . | ?
CS(=O)(=O)c1ccccc1C(=O)N1CCN(S(=O)(=O)c2ccc(C3CCCCC3)cc2)CC1 | . | / | . | .
C(=C\c1cccc2ccccc12)/c1nnc(-c2cccs2)o1 | 28µM | / | . | .
O=C(O)c1cc2cc(OCc3ccccc3)ccc2[nH]1 | 28µM | . | . | .
CC(C)Cn1c(N)c(C(=O)COC(=O)c2cc(C3CC3)nc3ccccc23)c(=O)n(C)c1=O | 25µM | / | . | .
CC1CN(c2ncnc3c2cnn3-c2ccc(Cl)cc2)CC(C)O1 (stereo not given) | . | . | . | .
CCCn1c(=O)[nH]c(=O)c2c1nc(-c1ccccc1OC(F)F)n2CCOC | 25µM | . | . | .
CCN(CC)C(=O)c1c(C)[nH]c(=S)c(C#N)c1-c1ccco1 | / | . | . | .
O=C1CC(c2ccccc2)(c2ccccc2)c2ccccc21 | 32µM | / | / | /
O=C(NCc1ccccc1Cl)c1cc2c(s1)-c1ccccc1SC2 | 25µM | / | / | /
N#C/C(=C/c1ccc(N2CCCCCC2)o1)c1cccc(F)c1 | . | . | . | .
CCC(C)C(NC(=O)C1CCC(C)CC1)C(=O)NCc1ccco1 (stereo not given) | / | . | . | .
CCN(CC)CCN1C(=O)c2ccccc2NC1c1cccc(F)c1 (stereo not given) | ? | . | . | .
O=C(NC12CC3CC(CC(C3)C1)C2)c1ccccc1O | 28µM | . | . | .
